Most compounds without a hit are left out; they make up all but 3.1% or so of the library.
S16 F2sN tox – cytotoxicity in S16 Pmp22-F2sN Schwann cells; S16 Pmp22-F2sN Schwann cells viability, CellTiter-Glo, 24 h; Potency, µM (titrated, usually from 57.5 µM), without a hit: at the highest dose activity change, negative = cytotoxicity, usual class: cytotoxic; actives 0.48% (n = 43,000); note: potency is the fitted concentration of half-maximal effect; % is set by controls: 0 for no effect and ±100 for the full control effect; nearly all actives have a fitted effect of over 65% in size
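S16 Pmp22-F2sN Schwann cells (500-1,000/well) in phenol-red-free DMEM with 10% FBS received 23 nL compound by pin tool for 24 h at 37 °C. Viability was then read as CellTiter-Glo luminescence after 15 min at room temperature.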
mTORC1 inh – inhibitors of mTORC1 signaling in Tsc2-/- p53-/- MEF cells; Potency, µM (top dose mostly 38.3 µM), inactives show at the highest dose activity change, negative = inhibition, usual class: inhibitors; AID 493208; Tsc2-/- p53-/- MEF, phospho-rpS6 immunofluorescence/PI, 24 h; actives 0.78% (n = 44,000);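 note: potency is the fitted concentration of half-maximal effect; plate controls were DMSO for no effect and rapamycin for full effect; nearly all actives have a fitted effect of over 50% in size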
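Readout is phospho-S6 Alexa 488 signal normalized to PI per well, reported as % active cells with thresholds set from rapamycin (7.5 nM) and DMSO controls. Cells: Tsc2-/-, p53-/- MEFs, 24 hrs compound at 37 C; PI cell number serves as viability.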
p53null 32C tox – selectivity test: cytotoxicity in p53 null cells, permissive temperature. H1299-neo p53 null cells, ATP luminescence, 24 h, 32C. Potency, µM (highest dose often 46.1 µM), inactives show at the top dose activity change, negative = cytotoxicity, most hits filed as cytotoxic. actives 0.62% (n = 55,000). AID 903;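 note: potency is the fitted concentration of half-maximal effect; 0% = DMSO only and -100% = full killing by 100 µM tamoxifen; nearly all actives have a fitted effect of over 55% in size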
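Luminescent ATP readout gave cell viability of p53-null H1299-neo cells after a 24 h compound exposure at the permissive 32C. Titrations ran up to 46 uM, and AC50s were fitted with the standard Hill equation.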
PMP22 txn – modulates PMP22 transcription in S16 Schwann cells; S16 Pmp22-F2sN Schwann cells (luciferase reporters placed in the Pmp22 gene), FLuc/NLuc coincidence luminescence, 24 h; AID 1508649; actives 2% (n = 43,000); Potency, µM (titrated, usually from 57.5 µM), without a hit: at the highest dose activity change, negative = inhibition, most hits filed as inhibitors; active = clear falling dose curves in both reporters; inconclusive = both reporters move, but less clearly or upward; inactive = either reporter flat; the % is the NLuc reporter signal; note: potency is the fitted concentration of half-maximal effect; % is set by controls: 0 for no effect and ±100 for the full control effect
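Transcriptional readout in edited S16(c9) cells: two luciferases reported from the Pmp22 locus, measured in turn after 24 h compound incubation.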
p53null 39C kill – kills p53 null cells at the nonpermissive temperature. H1299 p53-null (neo) cells, 39C, ATPlite viability, 24 h. Potency, µM (highest dose often 46.1 µM), for inactives: at the highest dose activity, negative = cell killing, actives largely listed as cytotoxic. actives 0.97% (n = 55,000);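 note: potency is the fitted concentration of half-maximal effect; 0% = DMSO only and -100% = full killing by 100 µM tamoxifen; nearly all actives have a fitted effect of over 50% in size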
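Concentration-response (up to 46 uM) was run for 24 h at the nonpermissive 39C on H1299-p53A138V or H1299-neo cells. ATP content was measured with ATPlite luminescence. AC50 values were Hill-modeled after normalizing between DMSO and 100 uM tamoxifen killing.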
OvCa metastasis – blocks SKOV3ip1 adhesion and invasion in omental model; SKOV3ip1-GFP adhesion/invasion on 3D omental model, fluorescence; Potency, µM (doses to about 45.8 µM), for inactives: at the top dose activity change, negative = inhibition, actives largely listed as inhibitors; actives 0.1% (n = 46,000); AID 1963576;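 note: potency is the fitted concentration of half-maximal effect; plate controls were DMSO wells for no effect and tomatine positive control wells for full effect; nearly all actives have a fitted effect of over 65% in size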
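qHTS, 4-pt dose (0.36-46 umol/L); SKOV3ip1-GFP, 1,200 cells/well, no FBS; primary omental fibroblast/mesothelial co-culture 48 h pre-grown; 2 h RT + 16 h 37 C; PBS wash, 4% PFA; GFP count 488/509 nm.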
NLuc sat counter – inhibits NanoLuc at saturating substrate, PMP22 counter-screen. shares compounds with PMP22 txn. Secreted NLuc enzyme (filtered S16 cell medium), Nano-Glo luminescence. Potency, µM (top dose mostly 57.5 µM), for the others: top-dose activity change, negative = inhibition, usual class: inhibitors. actives 4% (n = 690). AID 1508638; note: potency is the fitted concentration of half-maximal effect; % is set by controls: 0 for no effect and ±100 for the full control effect
NLuc Km ctr – NanoLuc inhibition at Km substrate, PMP22 artifact check; shares compounds with PMP22 txn; secreted NLuc enzyme, coelenterazine luminescence, Km conditions; Potency, µM (top dose mostly 57.5 µM), inactives show top-dose activity change, negative = inhibition, actives largely listed as inhibitors; actives 5% (n = 690); AID 1508639; note: potency is the fitted concentration of half-maximal effect; % is set by controls: 0 for no effect and ±100 for the full control effect
FLuc counter – counter-screen for PMP22 expression modulators: firefly luciferase inhibition | Potency, µM (highest dose often 57.5 µM), for inactives: at the top dose activity, negative = inhibition, actives largely listed as inhibitors | purified P. pyralis FLuc, luminescence, 10 min | shares compounds with PMP22 txn | 690 tested, under 10 active; note: % of control where 0% means no effect
Target sequence (P08659 whole entry, looked up): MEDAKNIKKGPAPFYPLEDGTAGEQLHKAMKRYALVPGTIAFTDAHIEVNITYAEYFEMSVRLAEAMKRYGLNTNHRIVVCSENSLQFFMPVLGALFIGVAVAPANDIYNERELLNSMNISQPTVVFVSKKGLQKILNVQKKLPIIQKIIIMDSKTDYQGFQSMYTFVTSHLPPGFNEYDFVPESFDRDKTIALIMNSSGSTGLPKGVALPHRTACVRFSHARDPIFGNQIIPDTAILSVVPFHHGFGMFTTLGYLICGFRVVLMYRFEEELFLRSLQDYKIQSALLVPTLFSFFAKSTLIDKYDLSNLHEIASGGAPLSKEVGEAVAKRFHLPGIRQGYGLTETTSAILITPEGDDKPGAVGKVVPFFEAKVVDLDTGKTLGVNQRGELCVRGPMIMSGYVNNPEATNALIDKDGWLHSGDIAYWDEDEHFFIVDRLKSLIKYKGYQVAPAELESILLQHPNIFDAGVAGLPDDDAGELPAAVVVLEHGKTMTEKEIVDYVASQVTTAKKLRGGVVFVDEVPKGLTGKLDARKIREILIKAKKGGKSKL
S16 viab conf – S16 Schwann cell cytotoxicity, confirmatory. shares compounds with PMP22 txn. S16 Schwann cells viability, CellTiter-Glo ATP luminescence, 24 h. Potency, µM (highest dose often 57.5 µM), for inactives: at the highest dose activity change, negative = viability loss, usual class: cytotoxic. actives 7% (n = 690); note: potency is the fitted concentration of half-maximal effect; % is set by controls: 0 for no effect and ±100 for the full control effect
PMP22 txn conf – PMP22 transcription modulation, confirmatory. S16 Schwann cells Pmp22-F2sN, dual luciferase, 24 h. actives 22% (n = 690). Potency, µM (series often up to 57.5 µM), for inactives: at the top dose activity change, negative = inhibition, usual class: inhibitors. AID 1508646. shares compounds with PMP22 txn; active = clear falling dose curves in both reporters; inconclusive = both reporters move, but less clearly or upward; inactive = either reporter flat; the % is the FLuc reporter signal; note: potency is the fitted concentration of half-maximal effect
PMP22 HiBiT cnf – confirmation of modulators of rat PMP22 protein expression | S16 Schwann cells Pmp22-HiBiT, luminescence, 48 h | shares compounds with PMP22 txn | Potency, µM (highest dose often 27.9 µM), for inactives: top-dose activity change, negative = inhibition, usual class: inhibitors | 95 tested, under 10 active
Target sequence (P25094 whole entry, looked up): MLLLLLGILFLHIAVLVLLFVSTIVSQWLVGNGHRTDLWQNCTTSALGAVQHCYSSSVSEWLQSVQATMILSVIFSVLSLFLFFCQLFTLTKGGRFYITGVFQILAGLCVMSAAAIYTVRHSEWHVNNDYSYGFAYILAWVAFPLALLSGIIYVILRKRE
The depositor's hits bear a star; i = inactive; ? = inconclusive; . = no result given; [ ] = dose if it differs, or a comment. Unless noted, calls come from the whole dose curve; as a rule, active = well fitted curve in the direction sought with a large enough effect; inconclusive = small, poorly fitted or top-dose-only effect, or another doubt; inactive = no such curve, though single readings can be large; an effect the other way counts as inactive or inconclusive.

SMILES	S16 F2sN tox	mTORC1 inh	p53null 32C tox	PMP22 txn	p53null 39C kill	OvCa metastasis	NLuc sat counter	NLuc Km ctr	FLuc counter	S16 viab conf	PMP22 txn conf	others
CC1(COc2ccc3c(c2)ncn3-c2ccc3cccc(N4CCC(N)CC4)c3n2)COC1	.	.	.	.	.	-4%	.	.	.	.	.
COc1ccc(-c2cc(C(F)(F)F)nc(S(C)(=O)=O)n2)cc1	?	15µM*	?	20µM*	?	?	-16%	14µM*	-9%	?	16µM*	PMP22 HiBiT cnf=4%
Cc1ncc(CO)c2c1Oc1nc(-c3ccccc3)nc(SCC(=O)N3CCCCC3)c1C2	1%	-2%	3%	12µM*	-22%	7%	-5%	1%	2%	?	?
O=C(c1ccc(C=Cc2n[nH]c3ccccc23)cc1)N1CCNCC1	.	.	.	.	.	7%	.	.	.	.	.
Cc1ccc(-c2nc3ccccc3[nH]2)cc1NC(=O)COc1ccc(Cl)cc1Cl	?	-1%	22%	0%	-17%	-10%	.	.	.	.	.
CCOC(=O)c1cc2c(=O)n3ccccc3nc2n(CC2CCCO2)c1=NC(=O)c1cccc(C(F)(F)F)c1 (configuration not stated)	1%	-20%	-5%	4.9µM*	1%	i	-19%	?	9%	5%	?
Cc1ccccc1S(=O)(=O)Cc1ccc(C(=O)N2CCN(c3cccc(Cl)c3)CC2)o1	?	?	-7%	12µM*	-1%	-2%	?	-20%	10%	-13%	9.7µM*	PMP22 HiBiT cnf=?
O=C(NCCc1ccccc1)c1c[nH]c2ccc(S(=O)(=O)Nc3ccc(F)cc3F)cc2c1=O	2%	6%	15%	-34%	2%	-5%	.	.	.	.	.
Cc1ccc(NC(=O)CSc2ncc3c(n2)-c2ccccc2N(C)S3(=O)=O)c(Cl)c1	15%	2%	-11%	6.4µM*	6%	-8%	?	4%	-3%	-15%	?
COc1ccc(OC)c(C2CC(=O)c3c([nH]c(C(=O)OCC4CCCCC4)c3C)C2)c1 (configuration not stated)	?	?	14%	-14%	-5%	-20%	.	.	.	.	.
Cn1nnnc1SCCNCc1ccc(OCc2ccccc2Cl)cc1	-22%	-9%	?	-46%	-14%	-11%	.	.	.	.	.
COc1ccc(-n2c(/C=C/c3cc(OC)c(OC)cc3OC)nc3cc4ccccc4cc3c2=O)cc1Cl	6%	?	-6%	39%	23%	-23%	.	.	.	.	.
CCc1ccc(S(=O)(=O)c2nnn3c2nc(N(CC)Cc2ccccc2)c2cc(Cl)ccc23)cc1	-11%	-3%	2%	6.7µM*	-8%	0%	-1%	2%	4%	5%	-14%
O=C(O)c1cn(C2CC2)c2cc(N3CCNCC3)c(F)cc2c1=O	.	.	.	.	.	0%	.	.	.	.	.
CCOC(=O)c1ccc(NC(=O)CSc2c3c(nc4cc(Cl)ccc24)CCCC3)cc1	10%	2%	0%	?	-11%	27%	.	.	.	.	.
CCCCCOc1ccc(/C=C/C(=O)Nc2sc(C)c(C)c2C(=O)OCC)cc1OC	-15%	3%	-2%	7.1µM*	14%	-30%	-6%	1%	-10%	7%	-19%
CCOc1ccccc1NC(=O)c1cnn2c(C(F)F)cc(-c3ccccc3)nc12	25%	-18%	20%	11µM*	-7%	4%	-6%	2%	2%	17%	?
Oc1ccc(OCc2ccccc2)cc1	.	.	.	.	.	4%	.	.	.	.	.
COc1ccccc1CNc1nc2c(S(=O)(=O)c3ccc(C)c(C)c3)nnn2c2ccc(Cl)cc12	2%	0%	-5%	6.3µM*	-1%	5%	-1%	-1%	-2%	22µM*	7.7µM*
COc1ccc(C2=C(Nc3ccc(C)cc3C)c3ccccc3C2=O)cc1	.	-3%	17%	.	5%	1%	.	.	.	.	.
O=C(O)C1=NC(C(=O)O)CC(C=CN2c3cc(O)c(OC4OC(CO)C(O)C(O)C4O)cc3CC2C(=O)O)=C1 (configuration not stated)	.	.	.	.	.	-15%	.	.	.	.	.
O=S(=O)(NCC(c1ccco1)S(=O)(=O)c1cccs1)c1ccc(Cl)cc1 (configuration not stated)	-14%	18µM*	11%	15µM*	-11%	-26%	?	?	-6%	8%	7.6µM*	PMP22 HiBiT cnf=-26%
Cc1ccc(OCCCn2c(CCNC(=O)C3CCCCC3)nc3ccccc32)c(C)c1	?	-1%	-7%	-5%	-3%	3%	.	.	.	.	.
COc1ccc(NS(=O)(=O)c2ccc3[nH]c4c(c3c2)CCCC4)cc1OC	-10%	-17%	-8%	14µM*	12%	3%	-6%	?	2%	?	?

Source: PubChem BioAssay (National Center for Advancing Translational Sciences (NCATS))
